Experimental data as given in PubChem BioAssay.
For part of these data: Results with a measured potency or affinity are listed apart. The source made the active and inactive calls.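 The calls were made as follows, unless noted: active = fluorescence ratio normalized to control raised more than 50% in primary screen plus both repeat runs; inactive = the rest.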

Experiments:
[1] = test system: TRPC4 beta (transient receptor potential cation channel C4), mouse; assay: activators of mouse TRPC4 channel, confirmation, cell-based, Fluo4 calcium, HEK293 TRPC4beta/mu-opioid, duplicates, 10 µM (AID 2426); conditions: Fluo4 calcium fluorescence, at 10 µM; hits give high values
[2] = test system: transient receptor potential cation channel C4 beta (TRPC4), mouse; assay: activators of mouse TRPC4 channel, confirmation, cell-based, second round, Fluo4, HEK293 TRPC4beta/mu-opioid, 1 µM (AID 2461;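 active = primary screen active and over 50% activation in each of two duplicate runs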); conditions: Fluo4 calcium fluorescence, at 1 µM; hits give high values
[3] = test system: TRPC4 (transient receptor potential cation channel C4 beta), mouse; assay: positive allosteric modulators of mouse TRPC4, confirmation, cell-based, second round, Fluo-4, HEK293 TRPC4beta/mu-opioid, 1 µM (AID 2554;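 active = primary screen hit whose fluorescence ratio, in both repeats, exceeds the weak agonist control mean by 3 SD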); conditions: DAMGO EC20, Fluo-4 calcium flux, at 1 µM; hits give high values
[4] = test system: TRPC4 beta (transient receptor potential cation channel C4), mouse; assay: positive allosteric modulators of mouse TRPC4, confirmation, cell-based, Fluo-4, HEK293 TRPC4beta/mu-opioid (AID 2555;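 active = primary screen hit whose calcium fluorescence ratio, in both repeats, exceeds the weak agonist control mean by 3 SD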); conditions: DAMGO EC20, Fluo-4 calcium flux, at 10 µM; hits give high values
[5] = molecular target: Short transient receptor potential channel 4 (Mus musculus) (UniProt Q9QUQ5); assay: inhibitors of mouse TRPC4 channel, confirmation, cell-based, Fluo4, HEK293 TRPC4beta/mu-opioid (AID 2636;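 active = calcium signal cut by more than 3 SD below the full-agonist control yet still positive, in both repeats and the earlier primary screen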); conditions: DAMGO, Fluo4 calcium flux, at 10 µM; hits give high values
[6] = molecular target: Short transient receptor potential channel 4 (Mus musculus) (UniProt Q9QUQ5); assay: inhibitors of mouse TRPC4 channel, confirmation, cell-based, second round, Fluo4, HEK293 TRPC4beta/mu-opioid, 1 µM (AID 2637;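 active = calcium signal ratio cut to more than 3 SD under the fully stimulated control mean yet still positive, in both repeats and the primary screen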;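 as to inhibition: percent of integrated ratio relative to wells lacking test compound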); conditions: Fluo4 calcium flux, DAMGO, at 1 µM; hits give high values
[7] = molecular target: Short transient receptor potential channel 4 (Mus musculus) (UniProt Q9QUQ5); assay: mouse TRPC4 channel activators, dose response, cell-based, HEK293 TRPC4/mu-opioid, Fluo-4 calcium (AID 434937;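 active = primary screen activator hit with a dose response curve and TRPC4 channel activation at any tested dose; inactive = no activation, no dose response, or not a primary hit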)
[8] = molecular target: Short transient receptor potential channel 4 (Mus musculus) (UniProt Q9QUQ5); assay: TRPC4 positive allosteric modulators, dose response, cell-based, HEK293 TRPC4/mu-opioid, Fluo-4 calcium, EC20 DAMGO (AID 434941;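 active = earlier screen potentiator hit that boosts the TRPC4 ion channel at some dose, with a dose response; inactive = no potentiation, no dose response, or not a prior hit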;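 also: calcium entry triggered by an EC20 dose of DAMGO at the co-expressed mu-opioid receptor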)
[9] = molecular target: Short transient receptor potential channel 6 (Mus musculus) (UniProt Q61143); assay: inhibition of mouse TRPC6 channel, confirmation, selectivity assay for TRPC4 inhibitor project, cell-based, HEK293, membrane potential dye, duplicate (AID 434948;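 active = active in primary screen and both duplicates, each dropping signal beyond three positive-control SD with fluorescence still positive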); conditions: HEK293 TRPC6, membrane potential dye fluorescence, at 10 µM, stimulated with maximal-effect acetylcholine; hits give high values
[10] = molecular target: Short transient receptor potential channel 6 (Mus musculus) (UniProt Q61143); assay: activation of mouse TRPC6 channel, confirmation, selectivity assay for TRPC4 activator project, cell-based, HEK293, membrane potential dye, duplicate (AID 434950;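 active = membrane potential signal rise above negative control mean plus 3 SD in both duplicates, also active in the earlier TRPC4 screen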); conditions: HEK293 TRPC6, membrane potential fluorescence, at 10 µM; hits give high values
[11] = molecular target: Short transient receptor potential channel 6 (Mus musculus) (UniProt Q61143); assay: TRPC6 potentiation by TRPC4 potentiator hits, confirmation, selectivity assay for TRPC4 potentiator project, HEK293 cells, membrane potential dye, duplicate (AID 434952;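 active = compound raising the membrane signal above positive-control mean plus 3 SD in both repeats, and a primary screen hit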); conditions: HEK293 TRPC6, membrane potential dye fluorescence, at 10 µM, maximal acetylcholine added after compound; hits give high values
[12] = molecular target: Short transient receptor potential channel 4 (Mus musculus) (UniProt Q9QUQ5); assay: calcium flux activators in TRPC4/5HT1a cells, counter-screen for TRPC4 activator project, cell-based, second counter screen, HEK293 TRPC4/5HT1a, Fluo-4 (AID 434977;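 active = calcium signal rise above buffer-control mean plus 5 SD in both duplicates, and also a hit in the primary screen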); conditions: Fluo-4 calcium flux, at 10 µM; hits give high values
[13] = calcium flux inhibitors in TRPC4/5HT1a cells, confirmation, counter-screen for TRPC4 inhibitor project, cell-based, second counter screen, HEK293 TRPC4/5HT1a, Fluo-4 (AID 434978;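 active = primary screen active whose calcium signal fell more than 3 SD beyond the full-serotonin control mean in both duplicate plates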); conditions: Fluo-4 calcium flux, at 10 µM, serotonin added to trigger calcium flux; hits give high values
[14] = test system: TRPC4 (mouse), co-expressed with 5HT1a in HEK293; assay: calcium flux potentiators in TRPC4/5HT1a cells, confirmation, counter-screen for TRPC4 potentiator project, cell-based, second counter screen, HEK293 TRPC4/5HT1a, Fluo-4 (AID 434979;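 active = signal rise over 3 SD above mean of control wells given weak agonist, in both repeats and first screen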); conditions: Fluo-4 calcium flux, at 10 µM, serotonin added at its EC20 dose; hits give high values
[15] = calcium flux activation in mu-opioid HEK293 cells, confirmation, counter-screen for TRPC4 activator project, cell-based, HEK293 mu-opioid receptor line (AID 449723;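 active = hit in primary screen, with calcium signal over 5 SD above buffer well mean in both duplicates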;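 also: counter screen cells carry the mu-opioid receptor alone and lack TRPC4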); conditions: Fluo-4 calcium fluorescence, at 10 µM; hits give high values
[16] = calcium flux enhancement in mu-opioid HEK293 cells, confirmation, counter-screen for TRPC4 allosteric potentiator project, cell-based, HEK293 mu-opioid receptor line (AID 449724;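 active = calcium signal rise more than 3 SD above the low-dose agonist control mean, in both duplicate plates and the primary screen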); conditions: Fluo-4 calcium flux, at 10 µM, compound added before EC20 DAMGO stimulus; hits give high values

Measured: inhibition

Sequence of Short transient receptor potential channel 4 (Mus musculus) (Q9QUQ5 whole entry, looked up): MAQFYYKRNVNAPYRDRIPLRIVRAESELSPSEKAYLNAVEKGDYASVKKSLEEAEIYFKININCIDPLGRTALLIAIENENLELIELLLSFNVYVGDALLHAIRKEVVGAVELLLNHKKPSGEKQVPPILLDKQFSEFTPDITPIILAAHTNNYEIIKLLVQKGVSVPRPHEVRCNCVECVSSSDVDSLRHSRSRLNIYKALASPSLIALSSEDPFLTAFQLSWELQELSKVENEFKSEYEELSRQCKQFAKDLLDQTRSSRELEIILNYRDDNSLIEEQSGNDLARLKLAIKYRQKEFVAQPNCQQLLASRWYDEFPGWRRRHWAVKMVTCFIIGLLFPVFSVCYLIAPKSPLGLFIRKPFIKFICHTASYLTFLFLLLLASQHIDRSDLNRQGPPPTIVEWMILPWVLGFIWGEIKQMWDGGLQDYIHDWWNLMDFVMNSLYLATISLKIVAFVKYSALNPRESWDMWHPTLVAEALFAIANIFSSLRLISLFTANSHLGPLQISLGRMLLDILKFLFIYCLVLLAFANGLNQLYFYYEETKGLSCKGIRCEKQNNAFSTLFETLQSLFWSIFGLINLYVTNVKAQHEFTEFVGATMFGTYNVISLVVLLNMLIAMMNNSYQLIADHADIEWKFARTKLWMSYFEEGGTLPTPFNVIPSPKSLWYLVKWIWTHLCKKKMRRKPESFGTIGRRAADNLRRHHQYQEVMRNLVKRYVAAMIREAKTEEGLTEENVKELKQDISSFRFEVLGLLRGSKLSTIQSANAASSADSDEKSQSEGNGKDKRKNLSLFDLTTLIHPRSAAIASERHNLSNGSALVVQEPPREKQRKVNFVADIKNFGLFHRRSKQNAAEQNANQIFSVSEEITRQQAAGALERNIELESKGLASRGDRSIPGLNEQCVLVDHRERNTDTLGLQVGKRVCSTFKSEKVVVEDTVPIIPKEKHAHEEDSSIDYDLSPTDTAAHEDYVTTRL
Sequence of Short transient receptor potential channel 6 (Mus musculus) (Q61143 whole entry, looked up): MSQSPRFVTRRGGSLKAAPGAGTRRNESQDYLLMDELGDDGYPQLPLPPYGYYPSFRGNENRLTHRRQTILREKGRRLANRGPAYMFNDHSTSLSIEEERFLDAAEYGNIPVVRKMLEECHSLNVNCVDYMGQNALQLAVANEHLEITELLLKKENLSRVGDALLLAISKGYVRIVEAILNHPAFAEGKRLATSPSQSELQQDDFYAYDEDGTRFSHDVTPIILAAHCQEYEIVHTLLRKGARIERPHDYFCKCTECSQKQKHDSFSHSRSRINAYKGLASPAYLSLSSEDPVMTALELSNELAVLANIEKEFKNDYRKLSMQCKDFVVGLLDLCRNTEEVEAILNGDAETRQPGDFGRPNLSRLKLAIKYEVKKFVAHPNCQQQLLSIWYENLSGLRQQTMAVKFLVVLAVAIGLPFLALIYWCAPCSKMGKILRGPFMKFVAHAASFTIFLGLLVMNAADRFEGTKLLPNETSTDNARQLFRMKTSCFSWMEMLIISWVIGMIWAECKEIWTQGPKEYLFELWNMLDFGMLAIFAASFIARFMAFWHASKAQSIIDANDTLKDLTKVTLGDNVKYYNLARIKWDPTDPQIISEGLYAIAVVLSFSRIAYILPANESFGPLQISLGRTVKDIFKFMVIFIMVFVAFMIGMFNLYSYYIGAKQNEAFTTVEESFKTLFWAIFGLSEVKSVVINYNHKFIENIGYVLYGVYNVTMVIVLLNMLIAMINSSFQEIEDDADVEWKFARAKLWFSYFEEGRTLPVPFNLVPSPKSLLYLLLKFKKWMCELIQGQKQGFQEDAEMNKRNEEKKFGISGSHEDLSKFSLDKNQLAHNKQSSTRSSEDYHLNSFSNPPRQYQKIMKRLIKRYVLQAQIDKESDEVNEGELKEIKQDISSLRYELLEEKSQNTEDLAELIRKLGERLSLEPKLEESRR

O=C(NCCN1CCOCC1)c1ccc2c(c1)N(Cc1ccc(F)cc1)C(=O)CS2
inactive: all assays above

COc1cc(/C=C2\SC(=O)N(c3ccccc3Cl)C2=O)cc([N+](=O)[O-])c1O
active: [5] 84% | [13] 26%
inactive: all other assays above

CCCCCN1C2=NCCN2c2ccccc21
active: [5] 94% | [6] 70% | [13] 25.1%
inactive: all other assays above

O=C(Cc1cccc2ccccc12)Nc1ccc(Br)cc1C(=O)O
active: [5] 89% | [13] 28.9%
inactive: all other assays above

Cc1ccc(C[n+]2cc(-c3ccc(Cl)cc3)n3c2CCC3)cc1
active: [5] 73% | [6] 64% | [13] 41.9%
inactive: all other assays above

COc1ccccc1CNCC(c1ccccc1)c1ccccc1
active: [5] 60% | [9] 55% | [13] 44.3%
inactive: all other assays above

O=C(CSc1nc(=O)n(CCN2CCOCC2)c2c1CCC2)Nc1ccc(OC(F)(F)F)cc1
active: [5] 69%
inactive: all other assays above

O=c1c2ccccc2[nH]c(=S)n1CCN1CCN(Cc2ccccc2)CC1
active: [5] 75% | [6] 44%
inactive: all other assays above

CCOc1ccc(-c2cc(NC(=O)c3c(F)cccc3F)c(C(=O)O)s2)cc1
active: [5] 98% | [6] 41% | [13] 6.94%
inactive: all other assays above

CCOc1c(Cl)cc(CNCC(O)c2ccccc2)cc1OC (stereo not given)
active: [5] 86%
inactive: all other assays above

O=C(Cc1ccccc1[N+](=O)[O-])OCc1cccc([N+](=O)[O-])c1
active: [5] 92% | [6] 62% | [13] 35%
inactive: all other assays above

COc1ccccc1CC(Cc1nc2ccccc2[nH]1)c1nc2ccccc2[nH]1 (stereo not given)
active: [5] 83% | [6] 52%
inactive: all other assays above

CN1CCCCc2c1nc1ccccc1c2N (tested in a mixture with another compound)
active: [5] 95% | [6] 83% | [9] 27% | [13] 12.4%
inactive: all other assays above

Cc1nn(C(=O)c2cccc([N+](=O)[O-])c2)c(C)c1Sc1ccccc1
active: [5] 88% | [13] 32.5%
inactive: all other assays above

Cc1nn(-c2ccccc2)c2[nH]c(C(F)(F)F)cc(=O)c12
active: [5] 49% | [13] 31.7%
inactive: all other assays above
